Experimental data published in PubChem BioAssay (NCATS).
Values joined by “and” are separate entries in the source; they are usually repeats but may differ in a detail not shown here. Identical values can stand only once. Records with an inconclusive call do not appear. Some compounds were tested as several samples or in several runs, with calls that do not always agree. Active and inactive are the calls of the source. The call rests on the fitted dose curve; in most records, active means well fitted inhibition curve with a large enough effect; inconclusive means small, poorly fitted or top-dose-only effect; inactive means flat fitted curve, though single readings scatter.

Experiments:
CRL-7250 = normal cell line; assay: Cytotoxic Profiling of Annotated Libraries Using Quantitative High-Throughput Screening (AID 1296008); settings: Five cell lines viability, CellTiter-Glo ATP luminescence, 48-72 h; max response: hits give low values; further: potency means the concentration at half of the fitted maximal effect; on max response: on the % scale 0 is the no-effect control and ±100 the full control effect
In short: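 Cytotoxicity was measured as CellTiter-Glo ATP luminescence, read after 10 min at room temperature. Compound treatment of the cells lasted 48 or 72 hr at 37 degrees Celsius in a qHTS format.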

Dd2 = assay: qHTS profiling for inhibitors of Plasmodium falciparum proliferation (AID 504749);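 further: 0% = DMSO vehicle and full inhibition = artemisinin control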; settings: P. falciparum in erythrocytes, SYBR Green DNA, 72 h; series mostly up to 28.7 µM
In short: (§1)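 Infected RBCs, 0.3% parasitemia/2.5% Hct final; cpd 72 h, 37 C, 5% CO2; lysis buffer with saponin/triton/SYBR Green I, o/n RT dark; FI 485/535; norm. to artemisinin (0.29 uM) and DMSO.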

ECU = assay: as above; settings: P. falciparum in erythrocytes, SYBR Green DNA, 72 h; series mostly up to 28.7 µM
In short: as §1

FAB9 = assay: as above; settings: P. falciparum in erythrocytes, SYBR Green DNA, 72 h; series mostly up to 28.7 µM
In short: as §1

GB4 = assay: as above; settings: P. falciparum in erythrocytes, SYBR Green DNA, 72 h; series mostly up to 28.7 µM
In short: as §1

HB3 = assay: as above; settings: P. falciparum in erythrocytes, SYBR Green DNA, 72 h; series mostly up to 28.7 µM
In short: as §1

ICS = assay: as above; settings: P. falciparum in erythrocytes, SYBR Green DNA, 72 h; series mostly up to 28.7 µM
In short: as §1

JCK = assay: as above; settings: P. falciparum in erythrocytes, SYBR Green DNA, 72 h; series mostly up to 28.7 µM
In short: as §1

N140 = assay: as above; settings: P. falciparum in erythrocytes, SYBR Green DNA, 72 h; series mostly up to 28.7 µM
In short: as §1

P93_24 = assay: as above; settings: P. falciparum in erythrocytes, SYBR Green DNA, 72 h; series mostly up to 28.7 µM
In short: as §1

P94_40 = assay: as above; settings: P. falciparum in erythrocytes, SYBR Green DNA, 72 h; series mostly up to 28.7 µM
In short: as §1

PAD = assay: as above; settings: P. falciparum in erythrocytes, SYBR Green DNA, 72 h; series mostly up to 28.7 µM
In short: as §1

PC15 = assay: as above; settings: P. falciparum in erythrocytes, SYBR Green DNA, 72 h; series mostly up to 28.7 µM
In short: as §1

PC26 = assay: as above; settings: P. falciparum in erythrocytes, SYBR Green DNA, 72 h; series mostly up to 28.7 µM
In short: as §1

PC49 = assay: as above; settings: P. falciparum in erythrocytes, SYBR Green DNA, 72 h; series mostly up to 28.7 µM
In short: as §1

SC27B = assay: as above; settings: P. falciparum in erythrocytes, SYBR Green DNA, 72 h; series mostly up to 28.7 µM
In short: as §1

TAB109 = assay: as above; settings: P. falciparum in erythrocytes, SYBR Green DNA, 72 h; series mostly up to 28.7 µM
In short: as §1

TAB113 = assay: as above; settings: P. falciparum in erythrocytes, SYBR Green DNA, 72 h; series mostly up to 28.7 µM
In short: as §1

TAB165 = assay: as above; settings: P. falciparum in erythrocytes, SYBR Green DNA, 72 h; series mostly up to 28.7 µM
In short: as §1

W2 = assay: as above; settings: P. falciparum in erythrocytes, SYBR Green DNA, 72 h; series mostly up to 28.7 µM
In short: as §1
Further: nearly all actives have a fitted effect of over 60% in size.

COc1ccc2c3n(c(=NC(=O)c4cccnc4)nc2c1OC)CCN3
inactive: max response (CRL-7250) -15.5%

O=c1[nH]c(-c2ccc(C(F)(F)F)cc2)nc2c1CSCC2
inactive: max response (CRL-7250) -16.3%

CN(C)c1ccc(Nc2nc(N)n(C(=O)c3c(F)cccc3F)n2)cc1
inactive: max response (CRL-7250) 4.97%

O=C1CCC(N2C(=O)c3ccccc3C2=O)C(=O)N1 (stereo unspecified)
inactive: Potency (Dd2) | Potency (ECU) | Potency (FAB9) | Potency (GB4) | Potency (HB3) | Potency (ICS) | Potency (JCK) | Potency (N140) | Potency (P93_24) | Potency (P94_40) | Potency (PAD) | Potency (PC15) | Potency (PC26) | Potency (PC49) | Potency (SC27B) | Potency (TAB109) | Potency (TAB113) | Potency (TAB165) | Potency (W2) | max response (CRL-7250) 1.53% | outcome (CRL-7250)

CN(C(=O)c1ccc(F)cc1C(F)(F)F)C1CCN(c2nnc(-c3ccnn3C)c3ccccc23)CC1
inactive: max response (CRL-7250) -27.2% and -23.7%

COc1c(Cl)cc2c([nH]c3cnccc32)c1NC(=O)c1cccnc1C
inactive: outcome (CRL-7250)

O=NN(CCCl)C(=O)NCCCl
inactive: Potency (Dd2) | Potency (ECU) | Potency (FAB9) | Potency (HB3) | Potency (JCK) | Potency (N140) | Potency (P93_24) | Potency (P94_40) | Potency (PAD) | Potency (PC15) | Potency (PC26) | Potency (PC49) | Potency (SC27B) | Potency (TAB109) | Potency (TAB113) | Potency (TAB165) | max response (CRL-7250) -1.64% | outcome (CRL-7250)

COc1cc(Nc2ncc3c(n2)-c2ccc(Cl)cc2C(c2c(F)cccc2OC)=NC3)ccc1C(=O)O
active: Potency (CRL-7250) 20.6 µM

CC(C=CC1=C(C)CCCC1(C)C)=CC=CC(C)=CC(=O)O
inactive: max response (CRL-7250) -11.2%

Cc1cc(SCc2sc(-c3ccc(C(F)(F)F)cc3)nc2C)ccc1OCC(=O)O
inactive: max response (CRL-7250) -3.25%

CCc1cc(Nc2nccc(-c3c(-c4ccc(OC)c(C(=O)Nc5c(F)cccc5F)c4)nc4ccccn34)n2)c(OC)cc1N1CCC(N2CCN(S(C)(=O)=O)CC2)CC1
inactive: max response (CRL-7250) -19.7%

O=c1n(CCCN2CCN(c3cccc(Cl)c3)CC2)nc2ccccn12
inactive: Potency (Dd2) | Potency (ECU) | Potency (FAB9) | Potency (GB4) | Potency (HB3) | Potency (ICS) | Potency (JCK) | Potency (N140) | Potency (P93_24) | Potency (P94_40) | Potency (PAD) | Potency (PC15) | Potency (PC26) | Potency (PC49) | Potency (SC27B) | Potency (TAB109) | Potency (TAB113) | Potency (TAB165) | Potency (W2) | max response (CRL-7250) -10.4% | outcome (CRL-7250)

CCCCNc1cc(C(=O)O)cc(S(N)(=O)=O)c1Oc1ccccc1
inactive: Potency (Dd2) | Potency (ECU) | Potency (FAB9) | Potency (GB4) | Potency (HB3) | Potency (ICS) | Potency (JCK) | Potency (N140) | Potency (P93_24) | Potency (P94_40) | Potency (PAD) | Potency (PC15) | Potency (PC26) | Potency (PC49) | Potency (SC27B) | Potency (TAB109) | Potency (TAB113) | Potency (TAB165) | Potency (W2) | max response (CRL-7250) 0.377% | outcome (CRL-7250)

CCN(CC)CCCC(C)Nc1ccnc2cc(Cl)ccc12 (stereo unspecified)
inactive: max response (CRL-7250) 3.49% | outcome (CRL-7250)

S=C(NCc1ccc2c(c1)OCO2)N1CCN(c2ncnc3c2oc2ccccc23)CC1
active: Potency (CRL-7250) 1.46 µM
inactive: max response (CRL-7250) -64.3%

Cc1[nH]c(=O)c(C#N)cc1-c1ccc2nccn2c1
inactive: Potency (Dd2) | Potency (ECU) | Potency (FAB9) | Potency (GB4) | Potency (HB3) | Potency (ICS) | Potency (JCK) | Potency (N140) | Potency (P93_24) | Potency (P94_40) | Potency (PAD) | Potency (PC15) | Potency (PC26) | Potency (PC49) | Potency (SC27B) | Potency (TAB109) | Potency (TAB113) | Potency (TAB165) | Potency (W2) | max response (CRL-7250) 0.18% | outcome (CRL-7250)

COc1cc(F)c(F)c(Nc2ccc(I)cc2F)c1NS(=O)(=O)C1(C[C@H](O)CO)CC1
inactive: max response (CRL-7250) -24.3%
active: Potency (CRL-7250) 5.8 µM

CC(c1cc2ccccc2s1)N(O)C(N)=O (stereo unspecified)
inactive: Potency (Dd2) | Potency (ECU) | Potency (FAB9) | Potency (GB4) | Potency (HB3) | Potency (ICS) | Potency (JCK) | Potency (N140) | Potency (P93_24) | Potency (P94_40) | Potency (PAD) | Potency (PC15) | Potency (PC49) | Potency (SC27B) | Potency (TAB109) | Potency (TAB113) | Potency (TAB165) | Potency (W2) | max response (CRL-7250) -2.06% | outcome (CRL-7250)

Cc1cn[nH]c1
active: Potency (CRL-7250) 5.26 µM
inactive: Potency (Dd2) | Potency (ECU) | Potency (FAB9) | Potency (GB4) | Potency (HB3) | Potency (ICS) | Potency (JCK) | Potency (N140) | Potency (P93_24) | Potency (P94_40) | Potency (PAD) | Potency (PC15) | Potency (PC26) | Potency (PC49) | Potency (SC27B) | Potency (TAB109) | Potency (TAB113) | Potency (TAB165) | Potency (W2) | max response (CRL-7250) -13.4%

Cc1n[nH]c(C)c1Cc1sc2c(c1C(=O)N1C[C@H](O)CO1)c(=O)n(C)c(=O)n2CC(C)C
inactive: max response (CRL-7250) -7.94%

O=C(C=Cc1ccc(/C=C/C(=O)Nc2ccc(C3=NCCN3)cc2)cc1)Nc1ccc(C2=NCCN2)cc1
inactive: outcome (CRL-7250)

O=C1CCCC2=C1C(c1[nH]ncc1Cl)N=C(Nc1nc3ccccc3o1)N2 (stereo unspecified)
inactive: max response (CRL-7250) 2.7% | outcome (CRL-7250)

O=C(c1cc(Cc2n[nH]c(=O)c3ccccc23)ccc1F)N1CCN(C(=O)C2CC2)CC1
active: Potency (CRL-7250) 9.35 µM

CC(C[N+](C)(C)C)OC(N)=O (stereo unspecified)
inactive: Potency (Dd2) | Potency (ECU) | Potency (FAB9) | Potency (GB4) | Potency (HB3) | Potency (ICS) | Potency (JCK) | Potency (N140) | Potency (P93_24) | Potency (P94_40) | Potency (PAD) | Potency (PC15) | Potency (PC26) | Potency (PC49) | Potency (SC27B) | Potency (TAB109) | Potency (TAB113) | Potency (TAB165) | Potency (W2) | max response (CRL-7250) 0.597% | outcome (CRL-7250)

CC(C)OC(=O)C1=CN(C(=O)c2ccc(F)c(F)c2)CC(C)(C)c2c1[nH]c1ccccc21
inactive: max response (CRL-7250) 1.22% | outcome (CRL-7250)

O=C(O)CCc1ccc(NCc2cccc(Oc3ccccc3)c2)cc1
inactive: max response (CRL-7250) 4.81%

COc1ccc([C@@H]2CC(=O)c3c(O)cc(O[C@@H]4O[C@H](CO[C@@H]5O[C@@H](C)[C@H](O)[C@@H](O)[C@@H]5O)[C@@H](O)[C@H](O)[C@@H]4O)cc3O2)cc1O
inactive: max response (CRL-7250) -5.3% | outcome (CRL-7250)

C[C@@H]1CN(Cc2ccc(F)cc2)[C@@H](C)CN1C(=O)c1cc2c(C(=O)C(=O)N(C)C)cn(C)c2cc1Cl
inactive: max response (CRL-7250) 4.08% | outcome (CRL-7250)

CC(C)NCC(O)COc1ccc(COCCOC(C)C)cc1 (stereo unspecified)
inactive: Potency (Dd2) | Potency (ECU) | Potency (FAB9) | Potency (GB4) | Potency (HB3) | Potency (ICS) | Potency (JCK) | Potency (N140) | Potency (P93_24) | Potency (P94_40) | Potency (PAD) | Potency (PC15) | Potency (PC26) | Potency (PC49) | Potency (SC27B) | Potency (TAB113) | Potency (TAB165) | Potency (W2) | max response (CRL-7250) -5.09% | outcome (CRL-7250)
